Measured values from ChEMBL document CHEMBL1961873, “Compounds: GSK PKIS; Assays: Nanosyn kinase panel” (2012).

Legend:
[1] = target: MAP/microtubule affinity-regulating kinase 3 (Homo sapiens) (UniProt P27448); settings: at 1 µM;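 note: reported values are averaged percent inhibition of MARK3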
[2] = target: T1, MAP/microtubule affinity-regulating kinase 4 (Homo sapiens) (UniProt Q96L34); settings: at 0.1 µM
T1 sequence (whole entry): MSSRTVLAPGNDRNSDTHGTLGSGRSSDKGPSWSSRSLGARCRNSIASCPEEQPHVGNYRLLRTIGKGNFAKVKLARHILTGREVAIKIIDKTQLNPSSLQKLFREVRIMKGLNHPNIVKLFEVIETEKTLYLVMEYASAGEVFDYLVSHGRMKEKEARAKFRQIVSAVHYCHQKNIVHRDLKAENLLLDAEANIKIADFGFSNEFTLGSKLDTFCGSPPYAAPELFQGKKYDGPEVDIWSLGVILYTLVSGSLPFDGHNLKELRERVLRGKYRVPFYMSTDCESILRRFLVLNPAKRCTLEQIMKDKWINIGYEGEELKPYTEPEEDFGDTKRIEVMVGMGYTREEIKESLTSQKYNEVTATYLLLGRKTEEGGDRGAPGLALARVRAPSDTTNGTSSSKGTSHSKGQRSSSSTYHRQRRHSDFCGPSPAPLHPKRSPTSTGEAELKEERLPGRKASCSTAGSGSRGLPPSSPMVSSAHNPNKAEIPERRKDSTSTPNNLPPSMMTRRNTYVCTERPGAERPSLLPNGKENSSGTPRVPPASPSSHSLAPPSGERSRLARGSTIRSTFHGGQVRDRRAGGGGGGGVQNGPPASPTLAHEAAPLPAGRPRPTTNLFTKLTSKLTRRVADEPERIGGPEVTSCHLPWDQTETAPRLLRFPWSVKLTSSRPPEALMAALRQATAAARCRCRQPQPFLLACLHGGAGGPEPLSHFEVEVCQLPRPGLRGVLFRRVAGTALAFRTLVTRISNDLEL

[3] = target: T1, MAP/microtubule affinity-regulating kinase 4 (Homo sapiens); settings: at 1 µM
[4] = target: Maternal embryonic leucine zipper kinase (Homo sapiens) (UniProt Q14680); settings: at 0.1 µM
Maternal embryonic leucine zipper kinase (Homo sapiens), sequence (Q14680 whole entry, looked up): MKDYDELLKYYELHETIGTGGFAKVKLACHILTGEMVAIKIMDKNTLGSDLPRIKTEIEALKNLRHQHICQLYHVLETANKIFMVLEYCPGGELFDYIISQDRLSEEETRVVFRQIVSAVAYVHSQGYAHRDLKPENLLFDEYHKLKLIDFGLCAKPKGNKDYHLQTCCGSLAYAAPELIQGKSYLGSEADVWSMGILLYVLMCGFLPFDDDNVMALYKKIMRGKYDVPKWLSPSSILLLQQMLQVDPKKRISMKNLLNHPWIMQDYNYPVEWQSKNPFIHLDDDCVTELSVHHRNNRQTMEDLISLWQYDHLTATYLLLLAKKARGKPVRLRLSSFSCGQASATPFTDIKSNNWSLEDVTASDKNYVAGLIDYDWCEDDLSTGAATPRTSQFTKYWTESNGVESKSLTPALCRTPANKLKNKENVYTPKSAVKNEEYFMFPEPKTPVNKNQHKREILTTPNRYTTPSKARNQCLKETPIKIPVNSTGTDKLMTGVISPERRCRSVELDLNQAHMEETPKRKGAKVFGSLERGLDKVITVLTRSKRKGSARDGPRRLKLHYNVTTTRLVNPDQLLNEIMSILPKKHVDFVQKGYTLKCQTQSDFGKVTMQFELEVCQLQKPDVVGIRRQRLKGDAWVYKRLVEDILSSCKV

[5] = target: Maternal embryonic leucine zipper kinase (Homo sapiens) (UniProt Q14680); settings: at 1 µM
[6] = target: MAP kinase-interacting serine/threonine-protein kinase 1 (Homo sapiens) (UniProt Q9BUB5); settings: at 0.1 µM
MAP kinase-interacting serine/threonine-protein kinase 1 (Homo sapiens), sequence (Q9BUB5 whole entry, looked up): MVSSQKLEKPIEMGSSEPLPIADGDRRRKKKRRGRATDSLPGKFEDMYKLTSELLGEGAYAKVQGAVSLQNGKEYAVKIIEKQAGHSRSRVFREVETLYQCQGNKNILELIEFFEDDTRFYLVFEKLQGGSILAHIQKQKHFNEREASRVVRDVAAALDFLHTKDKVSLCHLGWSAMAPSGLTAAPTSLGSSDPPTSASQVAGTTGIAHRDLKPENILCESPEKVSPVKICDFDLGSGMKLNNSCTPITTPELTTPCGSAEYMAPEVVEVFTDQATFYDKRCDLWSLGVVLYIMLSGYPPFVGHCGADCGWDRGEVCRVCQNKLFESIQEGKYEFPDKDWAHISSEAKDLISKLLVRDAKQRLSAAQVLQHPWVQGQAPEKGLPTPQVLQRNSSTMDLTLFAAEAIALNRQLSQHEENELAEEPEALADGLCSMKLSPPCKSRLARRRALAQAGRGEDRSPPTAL

[7] = target: MAP kinase-interacting serine/threonine-protein kinase 1 (Homo sapiens) (UniProt Q9BUB5); settings: at 1 µM
[8] = target: MAP kinase-interacting serine/threonine-protein kinase 2 (Homo sapiens) (UniProt Q9HBH9); settings: at 0.1 µM
MAP kinase-interacting serine/threonine-protein kinase 2 (Homo sapiens), sequence (Q9HBH9 whole entry, looked up): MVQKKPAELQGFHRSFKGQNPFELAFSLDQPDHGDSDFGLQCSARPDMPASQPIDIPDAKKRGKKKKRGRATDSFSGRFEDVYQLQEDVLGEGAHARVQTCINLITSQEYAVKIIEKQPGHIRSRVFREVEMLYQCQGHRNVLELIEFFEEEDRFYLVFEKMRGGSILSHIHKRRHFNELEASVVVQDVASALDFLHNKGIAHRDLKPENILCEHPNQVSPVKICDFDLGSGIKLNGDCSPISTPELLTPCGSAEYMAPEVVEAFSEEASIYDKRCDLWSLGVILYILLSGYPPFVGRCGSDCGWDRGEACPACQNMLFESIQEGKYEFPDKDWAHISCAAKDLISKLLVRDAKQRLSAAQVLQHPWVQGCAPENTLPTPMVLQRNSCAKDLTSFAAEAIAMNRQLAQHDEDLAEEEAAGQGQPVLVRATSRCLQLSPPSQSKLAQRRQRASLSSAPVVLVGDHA

[9] = target: MAP kinase-interacting serine/threonine-protein kinase 2 (Homo sapiens) (UniProt Q9HBH9); settings: at 1 µM
[10] = target: Serine/threonine-protein kinase MARK2 (Homo sapiens) (UniProt Q7KZI7); settings: at 0.1 µM;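 note: mean percent inhibition of PAR-1Balpha kinase activity, reported from the GSK PKIS screen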
Serine/threonine-protein kinase MARK2 (Homo sapiens), sequence (Q7KZI7 whole entry): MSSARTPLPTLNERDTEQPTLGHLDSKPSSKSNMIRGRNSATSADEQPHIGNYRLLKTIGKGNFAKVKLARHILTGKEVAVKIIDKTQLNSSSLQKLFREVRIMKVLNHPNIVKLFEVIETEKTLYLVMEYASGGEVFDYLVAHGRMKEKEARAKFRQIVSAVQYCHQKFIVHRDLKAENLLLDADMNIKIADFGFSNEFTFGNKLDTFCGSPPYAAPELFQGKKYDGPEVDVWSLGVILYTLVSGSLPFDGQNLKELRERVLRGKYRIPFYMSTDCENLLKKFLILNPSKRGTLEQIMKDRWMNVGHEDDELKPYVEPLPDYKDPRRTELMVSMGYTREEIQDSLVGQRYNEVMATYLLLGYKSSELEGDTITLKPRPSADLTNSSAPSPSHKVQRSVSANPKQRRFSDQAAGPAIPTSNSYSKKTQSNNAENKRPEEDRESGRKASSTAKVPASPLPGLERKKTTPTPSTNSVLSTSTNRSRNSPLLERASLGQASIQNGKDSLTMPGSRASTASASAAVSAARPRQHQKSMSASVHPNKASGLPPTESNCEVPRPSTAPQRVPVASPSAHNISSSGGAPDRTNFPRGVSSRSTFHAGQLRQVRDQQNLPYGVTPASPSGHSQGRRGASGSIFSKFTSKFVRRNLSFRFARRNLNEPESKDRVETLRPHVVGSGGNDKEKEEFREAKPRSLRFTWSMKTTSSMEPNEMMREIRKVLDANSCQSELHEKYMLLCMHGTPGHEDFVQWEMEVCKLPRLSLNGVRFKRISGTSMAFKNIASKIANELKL

MAP/microtubule affinity-regulating kinase 3 (Homo sapiens), sequence (P27448 whole entry, looked up): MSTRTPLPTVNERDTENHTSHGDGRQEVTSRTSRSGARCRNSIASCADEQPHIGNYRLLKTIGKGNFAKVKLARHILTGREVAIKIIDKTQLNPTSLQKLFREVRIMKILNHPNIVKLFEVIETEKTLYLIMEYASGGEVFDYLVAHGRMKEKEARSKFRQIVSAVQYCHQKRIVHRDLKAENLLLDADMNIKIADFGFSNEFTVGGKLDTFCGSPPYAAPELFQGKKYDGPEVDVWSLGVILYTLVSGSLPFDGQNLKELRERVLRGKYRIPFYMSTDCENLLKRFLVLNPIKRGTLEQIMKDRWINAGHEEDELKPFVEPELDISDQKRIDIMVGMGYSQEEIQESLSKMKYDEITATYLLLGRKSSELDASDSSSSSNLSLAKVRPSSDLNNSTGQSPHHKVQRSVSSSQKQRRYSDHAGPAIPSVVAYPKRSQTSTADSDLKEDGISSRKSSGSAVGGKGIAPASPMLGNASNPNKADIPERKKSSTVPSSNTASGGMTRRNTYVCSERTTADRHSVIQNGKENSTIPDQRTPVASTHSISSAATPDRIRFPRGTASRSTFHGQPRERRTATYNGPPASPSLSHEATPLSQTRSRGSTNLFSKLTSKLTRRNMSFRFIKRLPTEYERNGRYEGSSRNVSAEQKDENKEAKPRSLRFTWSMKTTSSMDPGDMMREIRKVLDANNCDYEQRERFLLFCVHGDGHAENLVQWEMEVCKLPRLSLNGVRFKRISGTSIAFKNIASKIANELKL

| SMILES | inhibition [1] | inhibition [2] | inhibition [3] | inhibition [4] | inhibition [5] | inhibition [6] | inhibition [7] | inhibition [8] | inhibition [9] | inhibition [10] |
| --- | --- | --- | --- | --- | --- | --- | --- | --- | --- | --- |
| COC(=O)c1cncc(/C=C/c2c(C)cc(O)cc2C)c1 | 2.01% | 0.01% | 0.82% | 2.47% | 5.13% | 4.41% | 25.6% | 3.34% | 16.1% | 0.36% |
| NS(=O)(=O)c1cccc(-c2cc3ccncc3cc2OCc2ccccc2)c1 | 9.67% | 2.91% | 6.29% | 4.44% | 6.24% | 3.03% | 6.7% | 3.83% | 25.1% | 3.3% |
| COc1ccc(-c2nn3ncccc3c2-c2ccnc(Nc3cccc(C(F)(F)F)c3)n2)cc1 | 3.49% | 1.29% | 1.74% | 2.53% | 1.64% | 1.88% | 3.34% | 0.77% | 1.76% | -0.74% |
| C[C@@H](Oc1cc(-n2cnc3ccc(OCC4CCN(C)CC4)cc32)sc1C(N)=O)c1ccccc1C(F)(F)F | 57.6% | 8.72% | 49.9% | 0.09% | 22% | 0.35% | 1.61% | 1.1% | 4.25% | 8.53% |
| CCS(=O)(=O)c1ccc(OC)c(Nc2ncc(-c3cccc(OC)c3)o2)c1 | 2.05% | 0.15% | 1.64% | 2.89% | 11.4% | 4.25% | 17% | 1.44% | 10.6% | -0.52% |
| CN(C)c1cc2c(Nc3ccc4c(cnn4Cc4ccccc4)c3)ncnc2cn1 | -0.35% | 1.14% | 1.04% | 2.68% | 2.1% | 3.47% | 19.4% | 3.73% | 23% | 0.19% |
| NS(=O)(=O)c1cccc(Nc2cc(-c3ccc(F)cc3)n[nH]2)c1 | 19% | 3.62% | 20.2% | 0.82% | 4.1% | 2.78% | 10.7% | 3.32% | 13% | 1.43% |
| CCCN1CCCC(c2ccc(Nc3nc(Nc4cc(F)ccc4C(N)=O)c4cc[nH]c4n3)c(OC)c2)C1 (stereo not given) | 68.3% | 7.3% | 40.7% | 24% | 75.2% | 3.82% | 5.92% | 1.87% | 2.51% | 6.68% |
| Oc1cccc(-c2nc(-c3ccccc3)[nH]c2-c2ccncc2)c1 | 6.43% | 1.16% | 2.71% | 4.46% | 5.5% | 5.55% | 25.6% | 1.57% | 14.8% | -0.88% |
| COC(=O)c1ccc2c(c1)C(=Cc1cc(Br)c(O)c(Br)c1)C(=O)N2 | 3.71% | 0.93% | 5.08% | 6.21% | 22.2% | 1.07% | 5.73% | 2.35% | 19% | 0.84% |
| NS(=O)(=O)c1ccc(NC=C2C(=O)Nc3ccc4ncsc4c32)cc1 | 60.7% | 21% | 58.7% | 62.7% | 94.4% | 9.09% | 39.2% | 3.84% | 18.1% | 14% |
| CC(C)c1ccc2c(c1)NC(=O)/C2=N/Nc1ccc(S(N)(=O)=O)cc1 | -2.09% | -0.86% | 0.13% | 0.88% | 0.52% | 1.43% | 2.29% | 0.22% | 2.57% | -1.41% |
| c1ccc(Nc2ncc(-c3ccccc3)o2)cc1 | 4.02% | 2.77% | 4.32% | 5.53% | 9.84% | 1.77% | 3.22% | 0.51% | 4.71% | 0.14% |
| Cc1cc(O)cc(C)c1/C=C/c1cncc(C(=O)N(C)C)c1 | 13.7% | 1.25% | 2.49% | 3.84% | 4.23% | 4.18% | 18% | 2.2% | 9.99% | -1.4% |
| COc1cc(/C=N/Nc2ncnc3c2cnn3C(C)C)ccc1O | 0.41% | 0.37% | 4.17% | 26.7% | 80.3% | 1.07% | 5.78% | 1.33% | 2.77% | -0.89% |
| OCc1ccc(-c2nc(-c3ccccn3)c(-c3ccc4c(c3)OCO4)[nH]2)cc1 | 4.42% | 1.75% | 2.19% | 6.02% | 4.4% | 2.65% | 2.54% | 0.41% | 0.09% | 1.8% |
